Where “and” joins values, the source holds several entries; their conditions need not be identical. Equal entries are not always repeated. Inconclusive results are not listed. Calls of active or inactive are those of the source. Unless noted, calls follow the shape of the dose curve; as a rule, active = well fitted curve in the direction sought with a large enough effect in the repeat runs; inconclusive = weak or mixed curves; inactive = no such curve, though single readings can be large; an effect the other way counts as inactive or inconclusive.
Tests used:
[1] = qHTS assay to identify small molecule agonists of H2AX - cell viability counter screen (AID 1224847; calls by dose curve;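 also: wild-type CHO-K1 cells; top concentration of the series differs between compounds; nearly all actives have a fitted effect of over 30% in size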)
Summary of the method: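 CHO-K1 wt, 1000 cells/well, o/n 37C; cpds 15 conc, 3 h 37C, 0.76% DMSO; CellTiter-Glo, 30 min RT, luminescence.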

[2] = qHTS RealTime-Glo MT Cell Viability Assay in HepG2 cells - 24 hour (AID 1224867); also: nearly all actives have a fitted effect of over 50% in size
Summary of the method: (§1)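 Compound treatment began 5 h after plating HepG2 cells (600/well) with NanoLuc luciferase and prosubstrate. Plates stayed at 37 C for 40 h; luminescence was captured at six time points, 0 h through 40 h.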

[3] = qHTS RealTime-Glo MT Cell Viability Assay in HEK293 cells - 32 hour (AID 1224868); also: top concentration of the series differs between compounds; nearly all actives have a fitted effect of over 50% in size
Summary of the method: (§2)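 Quantitative high-throughput screen of the Tox21 10K library in HEK293: cells and RealTime-Glo reagents plated together, compound added at 5 h, luminescence monitored through 40 h at 37 C.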

[4] = A CellTox Green Cytotoxicity Assay to monitor cytotoxicity in HEK293 cells - 0 hour (AID 1224869); also: nearly all actives have a fitted effect of over 50% in size
Summary of the method: (§3)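 Read-out: fluorescence of a cell-impermeant cyanine dye staining DNA of dead cells, proportional to cytotoxicity. HEK293, 600 cells/well with reagent, compound (23 nL DMSO) added after 5 h; reads at 0, 8, 16, 24, 32, 40 h.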

[5] = qHTS RealTime-Glo MT Cell Viability Assay in HepG2 cells - 40 hour (AID 1224870); also: nearly all actives have a fitted effect of over 50% in size
Summary of the method: (§4)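 HepG2 cells (600/well) mixed with RealTime-Glo MT reagent, settled 5 h at 37 C/5% CO2 before compound addition. Nonlytic NanoLuc luminescence from viable-cell prosubstrate reduction read repeatedly during 40 h treatment at 37 C.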

[6] = A CellTox Green Cytotoxicity Assay to monitor cytotoxicity in HEK293 cells - 40 hour (AID 1224871); also: nearly all actives have a fitted effect of over 45% in size
Summary of the method: as §3

[7] = qHTS RealTime-Glo MT Cell Viability Assay in HEK293 cells - 16 hour (AID 1224872)
Summary of the method: as §2

[8] = qHTS RealTime-Glo MT Cell Viability Assay in HepG2 cells - 8 hour (AID 1224873); also: nearly all actives have a fitted effect of over 55% in size
Summary of the method: as §4

[9] = qHTS RealTime-Glo MT Cell Viability Assay in HEK293 cells - 40 hour (AID 1224874); details: RealTime-Glo luminescence; max response: active compounds read low; also: nearly all actives have a fitted effect of over 50% in size
Summary of the method: (§5)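 Luminescence readout at each listed time point; HEK293, 600 cells/well, RealTime-Glo MT reagent added with cells; compounds pinned (23 nL in DMSO) after 5 h at 37 C; continuous culture at 37 C.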

[10] = A CellTox Green Cytotoxicity Assay to monitor cytotoxicity in HEK293 cells - 24 hour (AID 1224875); also: nearly all actives have a fitted effect of over 45% in size
Summary of the method: as §3

[11] = A CellTox Green Cytotoxicity Assay to monitor cytotoxicity in HepG2 cells - 16 hour (AID 1224876); also: nearly all actives have a fitted effect of over 45% in size
Summary of the method: (§6)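 HepG2, 600 cells/well premixed w/ CellTox Green; 5 h settle, 37 C/5% CO2; pintool cpd add (DMSO); 37 C, 40 h; fluorescence read at 0, 8, 16, 24, 32, 40 h.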

[12] = qHTS RealTime-Glo MT Cell Viability Assay in HepG2 cells - 32 hour (AID 1224877); also: nearly all actives have a fitted effect of over 55% in size
Summary of the method: as §1

[13] = A CellTox Green Cytotoxicity Assay to monitor cytotoxicity in HepG2 cells - 24 hour (AID 1224878); also: nearly all actives have a fitted effect of over 45% in size
Summary of the method: as §6

[14] = A CellTox Green Cytotoxicity Assay to monitor cytotoxicity in HepG2 cells - 40 hour (AID 1224879); also: nearly all actives have a fitted effect of over 40% in size
Summary of the method: as §6

[15] = qHTS RealTime-Glo MT Cell Viability Assay in HEK293 cells - 0 hour (AID 1224880)
Summary of the method: as §5

[16] = A CellTox Green Cytotoxicity Assay to monitor cytotoxicity in HEK293 cells - 32 hour (AID 1224881); also: nearly all actives have a fitted effect of over 40% in size
Summary of the method: as §3

[17] = A CellTox Green Cytotoxicity Assay to monitor cytotoxicity in HepG2 cells - 0 hour (AID 1224882); also: nearly all actives have a fitted effect of over 35% in size
Summary of the method: as §6

[18] = A CellTox Green Cytotoxicity Assay to monitor cytotoxicity in HepG2 cells - 32 hour (AID 1224883); also: nearly all actives have a fitted effect of over 50% in size
Summary of the method: as §6

[19] = qHTS assay to identify small molecule antagonists of the estrogen related receptor (ERR) signaling pathway from Tox21 library (AID 1224848); also: nearly all actives have a fitted effect of over 50% in size
Summary of the method: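 Compounds dissolved in DMSO are pin-transferred onto ERR reporter cells (2,000 per well) that have settled for 6 h at 37 C. Plates then incubate 18 h at 37 C before ONE-Glo luciferase reagent and a luminescence read 30 min later.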

[20] = qHTS assay to identify small molecule agonists of the estrogen related receptor (ERR) signaling pathway from Tox21 library (AID 1224849; calls by dose curve; also: nearly all actives have a fitted effect of over 15% in size); details: ERR reporter cell line, ONE-Glo luciferase, 18 h
Summary of the method: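 Luminescence readout (ONE-Glo, 30 min RT) after 18 h compound exposure at 37 C of NTP-supplied ERR reporter cells; cells were plated 6 h before compound addition by pin tool.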
% is scaled to controls: 0 for no effect and ±100 for the full control effect.

O=NN1CCCCCCC1
inactive: Potency [1] | outcome [2] | Potency [3] | Potency [4] | outcome [5] | Potency [6] | outcome [7] | outcome [8] | max response [9] 6.51% and -7.12% | Potency [10] | Potency [11] | outcome [12] | Potency [13] | Potency [14] | outcome [15] | Potency [16] | Potency [17] | Potency [18]

O=Cc1cccc(Oc2ccccc2)c1
inactive: Potency [1] | outcome [2] | Potency [3] | Potency [4] | outcome [5] | Potency [6] | outcome [7] | outcome [8] | max response [9] -18.5% and 0.95% | Potency [10] | Potency [11] | outcome [12] | Potency [13] | Potency [14] | outcome [15] | Potency [16] | Potency [17] | Potency [18]

O=S(=O)(c1ccc(O)cc1)c1ccc(O)cc1
inactive: Potency [1] | outcome [2] | Potency [3] | Potency [4] | outcome [5] | Potency [6] | outcome [7] | outcome [8] | max response [9] -19.2% | Potency [10] | Potency [11] | outcome [12] | Potency [13] | Potency [14] | outcome [15] | Potency [16] | Potency [17] | Potency [18]

Nc1ccccc1C(=O)O
inactive: Potency [19] | activity change, positive = activation ([20]; at 42.5 µM (top of the series)) 5.44% | activity change, positive = activation ([20]; at 92.4 µM (top of the series)) 6.82% | outcome [2] | Potency [3] | Potency [4] | outcome [5] | Potency [6] | outcome [7] | outcome [8] | max response [9] 10.4% and 8.34% | Potency [10] | Potency [11] | outcome [12] | Potency [13] | Potency [14] | outcome [15] | Potency [16] | Potency [17] | Potency [18]

c1ccc2c(c1)oc1ccccc12
inactive: Potency [1] | outcome [2] | Potency [3] | Potency [4] | outcome [5] | outcome [7] | outcome [8] | max response [9] -5.88% and -12.6% | Potency [10] | Potency [11] | outcome [12] | Potency [13] | outcome [15] | Potency [16] | Potency [17]

Cc1ccccc1O
inactive: Potency [1] | outcome [2] | Potency [3] | Potency [4] | outcome [5] | Potency [6] | outcome [7] | outcome [8] | max response [9] 2.91% and -0.867% | Potency [10] | Potency [11] | outcome [12] | Potency [13] | Potency [14] | outcome [15] | Potency [16] | Potency [17] | Potency [18]

COP(N)(=O)SC (stereo not given)
inactive: Potency [1] | outcome [2] | Potency [3] | Potency [4] | outcome [5] | Potency [6] | outcome [7] | outcome [8] | max response [9] -1.86% and 15.3% | Potency [10] | Potency [11] | outcome [12] | Potency [13] | Potency [14] | outcome [15] | Potency [16] | Potency [17] | Potency [18]

Source: PubChem BioAssay (Tox21)
